These results are taken from PubChem BioAssay.

Values joined by “and” are separate entries in the source; they are usually repeats but may differ in a detail not shown here. Equal entries are not always repeated. Active and inactive are the calls of the source.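 Rule for the calls, unless noted: active = normalized viability below 100% at a tested concentration; inactive = the rest.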

The nature of assay [1]: liver-stage malaria parasite growth inhibition, primary screen, cell-based, HepG2, luciferase luminescence, HepG2 viability (AID 624349; in the data active = parasite load remaining mostly below about 12%, no sharp cut-off; inactive = mostly above about 10%;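 note: 100% = mean of DMSO negative control wells on the same plate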). The conditions noted are these: P. berghei liver stage in HepG2, luciferase luminescence, concentration not given here; parasite load remaining: stronger effect = lower value; viability: measured here: HepG2 viability without parasites.
Assay [2] deals with Aerobactin synthetase IucA (Klebsiella pneumoniae). Nature of the assay: IucA aerobactin synthetase inhibitors, biochemical, Tocris library, absorbance (AID 1345561; call rule not given here;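 note: 100% = enzyme without compound and 0% = no enzyme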). The note with it: purified IucA enzyme assay, absorbance (OD) read-out; stronger effect = lower value;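 tested at 8 µM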.
A short description of assay [3]: sensitizers of A549 cells to miR-34 induction, primary screen, imaging, A549 dox-inducible miR-34, nuclei and caspase counts (AID 1347080;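 active = compounds whose cell count with miR-34 switched on is under 0.7 times the count with it off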). The note with it: A549 miR-34 inducible, Hoechst nuclei count, 48 h.
Assay [4] is described as follows: survival rescue of mitochondrial mutant cells in low glucose, primary screen, MELAS cybrids, Rieske KO mouse fibroblasts, CellTiter-Glo (AID 1508586;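 active = mean z-score across replicates of 1.96 or higher in either the MELAS or the Rieske mutant cell line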;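 note: z relative to plate mean and SD of compound and empty wells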). On the technique in general: ATP-based viability assays read luminescence as a measure of living cells.
A short description of assay [5]: viability rescue of complex I mutant cybrids, primary screen, cell-based, galactose medium, ATP luminescence (AID 1645843;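 active = z-score of at least 1.8 in each of two replicates, scored against plate mean and spread of sample wells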;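 note: positive z means more ATP and so rescue of galactose-driven cybrid death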). The note with it: complex I mutant cybrid cells, 72 h, stronger effect = higher value.
Assay [6] can be described thus: modifiers of HSF1 nuclear foci, imaging, Selleck Cancer Library (AID 1347162; in the data active = plate-normalised HSF1 focus index below about 0.46). The note with it: human cells, at 10 µM; SSMD: measured here: HSF1 foci SSMD mean; cell count: measured here: cell number; plate-normalised HSF1 focus index: stronger effect = lower value.
Assay [7] in a line: ovarian cancer cell viability with rucaparib, profiling panel, oncology-focused library, rucaparib conditional (AID 1508598). The note with it: patient-derived ovarian cancer cells, CellTiter-Glo viability, 144 h, stronger effect = lower value.
The mark [8] stands for this setting: stronger effect = lower value, cell number ratio, induced over uninduced.
The mark [9] stands for this setting: measured here: relative caspase fold change +Dox/-Dox.
Where [10] appears, read: measured here: total cells with miR-34 induction, stronger effect = lower value.
The mark [11] stands for this setting: measured here: total cells without miR-34 induction.
[12] abbreviates: MELAS cybrid survival, CellTiter-Glo 48 h, stronger effect = higher value.
Setting [13] is: Rieske KO mouse fibroblast survival, CellTiter-Glo 72 h.

Take `CCCCCCCCCCCCCCCCn1cc[n+](Cc2ccccc2)c1C`: the parasite load remaining in assay [1] was 41.6% (inactive). Moreover, the viability in assay [1] was found to be 156%. Besides, the remaining activity in assay [2] is 93.9% (inactive). In addition, the fold change in assay [3] (setting [8]) was 0.951 (inactive) and 0.701 (inactive); in assay [3] (setting [9]), 0.478 and 0.77. The cell count in assay [3] (setting [10]) was 1020 and 275; in assay [3] (setting [11]), 1080 and 392. Further, the figures for the z-score in assay [4] (setting [12]), in assay [4] (setting [13]) and in assay [5] were 0.978 (inactive), -3.72 and -0.7 (inactive), respectively.

Take `CCCn1c(=O)[nH]c2nc(-c3ccc(S(=O)(=O)O)cc3)[nH]c2c1=O`: the remaining activity in assay [2] was 93.6% (inactive). Also, the fold change in assay [3] (setting [8]) is 0.829 (inactive); in assay [3] (setting [9]) it was 2.26. The cell count in assay [3] (setting [10]) was 7230; in assay [3] (setting [11]) it was 8720. The z-score in assay [5] was 1.45 (inactive).

For the molecule `Cc1nc2c(c(=O)[nH]1)CSCC2`, the remaining activity in assay [2] is 100% (inactive). Besides, the fold change was 0.983 (inactive) in assay [3] (setting [8]) and 1.6 in assay [3] (setting [9]). In addition, the cell count in assay [3] (setting [10]) amounted to 9080; in assay [3] (setting [11]) it was 9230. Also, the z-score in assay [5] is -0.035 (inactive).

Take `Nc1[nH]nc2nnc(-c3c(-c4ccccc4)nn4ccccc34)cc12`: in assay [1], the parasite load remaining is 43.4% (inactive) and the viability turned out to be 122%. Also, the remaining activity in assay [2] was 115% (inactive). Besides, in assay [3] (setting [8]), the fold change was 1.01 (inactive). Besides, the fold change in assay [3] (setting [9]) turned out to be 3.36. Besides, the cell count in assay [3] (setting [10]) was found to be 6630. Also, the cell count in assay [3] (setting [11]) is 6550. Moreover, in assay [6], the SSMD came to 2.88, the cell count is 7090 and the plate-normalised HSF1 focus index was 1.16 (inactive). In addition, the z-score in assay [5] was 1.04 (inactive).

On to `CC(C)N1CCN(c2ccc(C(=O)c3c(-c4ccc(O)cc4)sc4cc(O)ccc34)cc2)CC1`, for which the remaining activity in assay [2] is 105% (inactive). The figures for the fold change in assay [3] (setting [8]) and in assay [3] (setting [9]) were 0.989 (inactive) and 1.64, respectively. For the same molecule, the cell count was 6900 in assay [3] (setting [10]) and 6980 in assay [3] (setting [11]). In addition, the z-score in assay [5] was -0.43 (inactive).

Turning to `Cc1nn(-c2ccccc2)c(C)c1/C=N/N1CCN(Cc2ccccc2)CC1`, the remaining activity in assay [2] is 122% (inactive). Moreover, the results for the fold change in assay [3] (setting [8]) and in assay [3] (setting [9]) were 1.03 (inactive) and 0.466, respectively. The cell count in assay [3] (setting [10]) was 8730; in assay [3] (setting [11]), 8510; in assay [6] it was 6930. Further, the SSMD in assay [6] was determined as 3.26. Besides, in assay [6], the plate-normalised HSF1 focus index is 1.18 (inactive). Also, the z-score in assay [5] was -0.095 (inactive).

As to `Cc1ccc(-c2csc(NC(=O)c3ccccc3)n2)c(C)c1`, the remaining activity in assay [2] is 101% (inactive). Moreover, the fold change in assay [3] (setting [8]) is 0.855 (inactive) and 0.98 (inactive); in assay [3] (setting [9]), 0.603 and 0.953. Besides, the cell count is 6970 and 3650 in assay [3] (setting [10]); 8160 and 3730 in assay [3] (setting [11]). Also, the values for the z-score in assay [4] (setting [12]), in assay [4] (setting [13]) and in assay [5] were -0.247 (inactive), 0.265 and -0.675 (inactive), respectively. For the same molecule, the viability in assay [7] (at 0.000305 µM, OCI-C5x cells, with rucaparib 10 µM, 100% = cells with rucaparib alone) was 125% (inactive); in assay [7] (at 0.000305 µM, OCI-C5x cells, without rucaparib) it was 121% (inactive); in assay [7] (at 0.000305 µM, OCI-P5x cells, with rucaparib 20 µM, 100% = cells with rucaparib alone), 102% (inactive); in assay [7] (at 0.000305 µM, OCI-P5x cells, without rucaparib), 106% (inactive); in assay [7] (at 0.00122 µM, OCI-C5x cells, with rucaparib 10 µM, 100% = cells with rucaparib alone) it was 119% (inactive); in assay [7] (at 0.00122 µM, OCI-C5x cells, without rucaparib), 117% (inactive). Also, the viability in assay [7] (at 0.00122 µM, OCI-P5x cells, with rucaparib 20 µM, 100% = cells with rucaparib alone) is 99.9% (active); in assay [7] (at 0.00122 µM, OCI-P5x cells, without rucaparib), 101% (inactive); in assay [7] (at 0.00488 µM, OCI-C5x cells, with rucaparib 10 µM, 100% = cells with rucaparib alone), 132% (inactive); in assay [7] (at 0.00488 µM, OCI-C5x cells, without rucaparib), 125% (inactive); in assay [7] (at 0.00488 µM, OCI-P5x cells, with rucaparib 20 µM, 100% = cells with rucaparib alone), 98.6% (active); in assay [7] (at 0.00488 µM, OCI-P5x cells, without rucaparib), 105% (inactive). Also, the viability in assay [7] (at 0.0195 µM, OCI-C5x cells, with rucaparib 10 µM, 100% = cells with rucaparib alone) is 115% (inactive); in assay [7] (at 0.0195 µM, OCI-C5x cells, without rucaparib), 113% (inactive); in assay [7] (at 0.0195 µM, OCI-P5x cells, with rucaparib 20 µM, 100% = cells with rucaparib alone), 102% (inactive); in assay [7] (at 0.0195 µM, OCI-P5x cells, without rucaparib), 98.4% (active); in assay [7] (at 0.0781 µM, OCI-C5x cells, with rucaparib 10 µM, 100% = cells with rucaparib alone) it was 125% (inactive); in assay [7] (at 0.0781 µM, OCI-C5x cells, without rucaparib), 117% (inactive). In addition, the viability was 103% (inactive) in assay [7] (at 0.0781 µM, OCI-P5x cells, with rucaparib 20 µM, 100% = cells with rucaparib alone); 103% (inactive) in assay [7] (at 0.0781 µM, OCI-P5x cells, without rucaparib); 123% (inactive) in assay [7] (at 0.313 µM, OCI-C5x cells, with rucaparib 10 µM, 100% = cells with rucaparib alone); 116% (inactive) in assay [7] (at 0.313 µM, OCI-C5x cells, without rucaparib); 100% (inactive) in assay [7] (at 0.313 µM, OCI-P5x cells, with rucaparib 20 µM, 100% = cells with rucaparib alone); 99.4% (active) in assay [7] (at 0.313 µM, OCI-P5x cells, without rucaparib). Also, the viability is 131% (inactive) in assay [7] (at 1.25 µM, OCI-C5x cells, with rucaparib 10 µM, 100% = cells with rucaparib alone); 112% (inactive) in assay [7] (at 1.25 µM, OCI-C5x cells, without rucaparib); 98.2% (active) in assay [7] (at 1.25 µM, OCI-P5x cells, with rucaparib 20 µM, 100% = cells with rucaparib alone); 103% (inactive) in assay [7] (at 1.25 µM, OCI-P5x cells, without rucaparib); 155% (inactive) in assay [7] (at 5 µM, OCI-C5x cells, with rucaparib 10 µM, 100% = cells with rucaparib alone); 115% (inactive) in assay [7] (at 5 µM, OCI-C5x cells, without rucaparib). Moreover, the viability was 91.8% (active) in assay [7] (at 5 µM, OCI-P5x cells, with rucaparib 20 µM, 100% = cells with rucaparib alone) and 100% (inactive) in assay [7] (at 5 µM, OCI-P5x cells, without rucaparib).

By viability is commonly meant a read-out of living cells in per cent, often relative to untreated cells. As usually defined, the remaining activity is the signal under treatment as a percentage of the control signal.
